Compound activity as filed in PubChem.
An excerpt weighted towards active compounds, which were near 2.4% of everything screened.
POLH inh – DNA polymerase eta (human) inhibition; Q9Y253; recombinant Pol eta, fluorescent DNA replication assay; Potency, µM (highest dose often 114 µM), most hits filed as inhibitors; actives 1.2% (n = 390,000); AID 588591
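Pol eta at 10 nM preincubated with compounds 15 min at room temperature; reaction started with fluorescent substrate (50 nM final) and read kinetically at 0 and 10 min.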
POLK inh – inhibitors of human DNA polymerase kappa. purified Pol kappa, fluorescent DNA synthesis assay, 10 min. Q9UBT6. actives 0.53% (n = 400,000). Potency, µM (doses to about 107 µM), most hits filed as inhibitors
Target sequence (Q9UBT6 whole entry, looked up): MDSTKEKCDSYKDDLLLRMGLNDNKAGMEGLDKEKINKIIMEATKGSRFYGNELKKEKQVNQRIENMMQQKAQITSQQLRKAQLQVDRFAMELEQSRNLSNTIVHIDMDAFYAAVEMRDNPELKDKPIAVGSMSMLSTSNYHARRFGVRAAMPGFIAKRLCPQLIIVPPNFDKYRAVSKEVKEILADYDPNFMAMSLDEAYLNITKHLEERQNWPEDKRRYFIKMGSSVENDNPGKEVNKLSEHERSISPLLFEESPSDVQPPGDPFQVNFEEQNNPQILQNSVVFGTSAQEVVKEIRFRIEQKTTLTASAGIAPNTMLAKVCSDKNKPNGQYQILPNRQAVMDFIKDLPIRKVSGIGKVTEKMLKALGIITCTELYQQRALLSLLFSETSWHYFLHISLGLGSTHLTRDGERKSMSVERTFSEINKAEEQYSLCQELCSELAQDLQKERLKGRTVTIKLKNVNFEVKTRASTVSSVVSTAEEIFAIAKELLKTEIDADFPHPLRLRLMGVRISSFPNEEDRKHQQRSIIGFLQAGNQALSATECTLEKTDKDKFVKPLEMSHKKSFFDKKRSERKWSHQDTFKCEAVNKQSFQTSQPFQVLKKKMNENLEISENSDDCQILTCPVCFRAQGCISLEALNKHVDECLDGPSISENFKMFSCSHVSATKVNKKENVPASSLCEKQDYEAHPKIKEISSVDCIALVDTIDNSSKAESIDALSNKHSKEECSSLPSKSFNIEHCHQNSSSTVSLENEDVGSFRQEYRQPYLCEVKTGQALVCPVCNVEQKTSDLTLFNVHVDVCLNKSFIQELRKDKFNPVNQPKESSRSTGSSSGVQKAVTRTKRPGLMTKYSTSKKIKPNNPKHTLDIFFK
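Kinetic fluorescence readout at 0 and 10 min followed reaction start with substrate at 50 nM final. Beforehand, enzyme (10 nM Pol kappa) stood 15 min with compound at room temperature; buffer-only wells were negative controls.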
FEN1 inhibitor – inhibitors of human flap endonuclease 1; P39748; Recombinant FEN1 flap cleavage, fluorescence, 15 min; Potency, µM (doses to about 114 µM), most hits filed as inhibitors; actives 0.35% (n = 390,000); AID 588795; further: nearly all actives have a fitted effect of over 65% in size
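With each library titrated from low to high concentration, compounds met 10 nM FEN1 for 15 min at room temperature before 50 nM substrate was added; readings at 0 and 15 min fed four-parameter Hill curve fits.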
Pol iota inh – DNA polymerase iota (human) inhibition. Potency, µM (doses to about 115 µM), actives largely listed as inhibitors. actives 1% (n = 390,000). Pol iota fluorescent replication assay, 10 min. AID 588590
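Pol iota at 10 nM preincubated 15 min with compounds at room temperature; reaction started with fluorescent substrate, 50 nM final. Fluorescence read kinetically at 0 and 10 min; buffer-only wells as negative control.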
WRN helicase inh – WRN helicase (human) inhibition; actives 0.46% (n = 360,000); WRN helicase unwinding, fluorescent forked duplex, kinetic; Potency, µM (highest dose often 114 µM), most hits filed as inhibitors; AID 651768; Q14191; further: nearly all actives have a fitted effect of over 55% in size
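WRN at 20 nM final preincubated with compound 15 min at room temperature; reaction started with 100 nM fluorophore/quencher forked duplex oligonucleotide and 2 mM ATP final. Unwinding followed kinetically by red fluorescence (ex 525, em 598 nm).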
POLB inh – blocks human DNA polymerase beta activity; Pol beta primer extension/strand displacement, fluorescence kinetic; Potency, µM (doses to about 114 µM), usual class: inhibitors; AID 485314; actives 1.3% (n = 340,000)
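Values derive from four-parameter Hill fits of normalized kinetic data: reads at 0 and 10 min following addition of 50 nM substrate to 10 nM Pol beta preincubated 15 min with compound.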
Of the large screens only hits and unclear results are named; the others gave an inactive call. The call rests on the fitted dose curve; in most records, active means well fitted curve in the direction sought with a large enough effect; inconclusive means small, poorly fitted or top-dose-only effect, or another doubt; inactive means no such curve, though single readings can be large; an effect the other way counts as inactive or inconclusive.

CCN(CC)C(=O)CC(c1ccc(OC)cc1)c1c(OC)cc(OC)c2ccc(=O)oc12 (configuration not stated)	POLH inh inconclusive, POLK inh inconclusive, Pol iota inh 79µM, POLB inh inconclusive
CCOC(=O)c1cc(-c2ccco2)nc2c1c(C)nn2-c1cccc(Cl)c1	POLH inh inconclusive, POLB inh 28.2µM
CC1(C)OC(=O)C2(Cc3cc(C(F)(F)F)ccc3N3CCCCC32)C(=O)O1 (configuration not stated)	none (no result: POLH inh, WRN helicase inh, POLB inh)
COc1cc(OC)c(NC(=O)CSc2nccn2C)cc1Cl	none (no result: WRN helicase inh)
CCN(CC)C(=O)CC(c1ccc(OC)cc1)c1c(OC)cc(OC)c2c(-c3ccccc3)cc(=O)oc12 (configuration not stated)	POLK inh 79.4µM, Pol iota inh inconclusive (no result: POLH inh, WRN helicase inh, POLB inh)
O=C(CN1CCCCCCC1)N/N=C/c1ccc([N+](=O)[O-])o1	POLH inh inconclusive, POLK inh inconclusive, Pol iota inh 44.7µM, POLB inh inconclusive
O=C(COc1ccc(/C=C\[N+](=O)[O-])cc1)N1CCOCC1	POLH inh 31.6µM, Pol iota inh 31.6µM
C=C1C=CS(=O)(=O)N(C(C)C(=O)OC)C1 (configuration not stated)	Pol iota inh inconclusive (no result: POLH inh, WRN helicase inh, POLB inh)
C=C1C=C(C(F)F)n2ncc(C(=O)NC(C)CC)c2N1 (configuration not stated)	none (no result: POLH inh, WRN helicase inh, POLB inh)
Cc1ccc(NC(=O)COC(=O)c2ccccc2OCC(=O)N(C)C)cc1	none (no result: POLH inh, WRN helicase inh, POLB inh)
O=c1cc(CCl)nc2sc3ccccc3n12	POLH inh 50.1µM, POLK inh inconclusive, Pol iota inh 35.5µM, POLB inh inconclusive
CNC(=O)COc1ccc(Nc2nnc(-c3ccc(C)c(S(N)(=O)=O)c3)c3ccccc23)cc1	POLH inh 39.8µM
O=C(O)c1ccc(Cl)c2c1C1C=CCC1C(c1ccccn1)N2 (configuration not stated)	POLB inh 8.91µM (no result: POLH inh, POLK inh, FEN1 inhibitor, Pol iota inh, WRN helicase inh)
C=C(CO)C1Cc2c(ccc3c2OC2COc4cc(OC)c(OC)cc4C2C3=O)O1 (configuration not stated)	none (no result: POLH inh, FEN1 inhibitor, Pol iota inh, WRN helicase inh, POLB inh)
Cc1ccc(-c2nnc3c4ccccc4c(C)nn23)cc1NC(=O)CN1CCOCC1	none (no result: POLH inh, POLK inh, FEN1 inhibitor, Pol iota inh, WRN helicase inh)
C=C1CC2C3C=C(C)C4=CC(=O)CCC4(C)C3CCC2(C)[C@@]1(OC(C)=O)C(C)=O (some centres not stated)	none (no result: POLH inh, FEN1 inhibitor, Pol iota inh, WRN helicase inh, POLB inh)
COC(=O)c1ccc(CSc2nnc(NC(=O)C3CC(=O)N(c4ccc5c(c4)OCCO5)C3)s2)cc1 (configuration not stated)	POLH inh inconclusive, Pol iota inh inconclusive, POLB inh 28µM
Cc1oc2c(c(=O)c1C)C(=O)CC(c1ccccc1)C2 (configuration not stated)	none
O=c1[nH][nH]c2c(N=Cc3ccccc3O)ccc(F)c12	POLH inh 3.2µM, POLK inh 4µM, FEN1 inhibitor 18µM, Pol iota inh 0.89µM, WRN helicase inh 14µM, POLB inh 7.1µM
Cc1nc2ccccc2c(=O)n1/N=C/c1c(O)ccc2oc3c(c12)CCCC3	Pol iota inh 89µM
COc1ccc(CNC(=O)CCC(=O)N2CCSc3ccccc32)cc1	none (no result: WRN helicase inh)
O=[N+]([O-])CC(=Nc1ccc(Cl)cc1)N/N=C\c1oc(O)c2ccccc12	POLH inh 40µM
C/C(=N\Nc1nc(-c2ccc(C)cc2C)cs1)c1cc2ccccc2oc1=O	POLB inh 22.4µM
COc1ccc(-c2csc(NC(=O)c3ccccc3F)n2)cc1	none
CCCCCCC(=O)N(O)C1CC(=O)N(c2ccc(C)cc2)C1=O (configuration not stated)	Pol iota inh inconclusive
O=C(NNc1ccccc1)c1sc2ccccc2c1Cl	Pol iota inh inconclusive (no result: POLH inh, WRN helicase inh, POLB inh)
COc1ccccc1CN(Cc1cc2cc3c(cc2[nH]c1=O)OCCO3)Cc1nnnn1Cc1ccco1	POLH inh 32µM, POLK inh inconclusive, FEN1 inhibitor inconclusive, Pol iota inh inconclusive, POLB inh 14µM
OC[C@@H](O)C(O)[C@H](O)[C@H](O)CO (some centres not stated)	none (no result: POLH inh, FEN1 inhibitor, Pol iota inh, WRN helicase inh, POLB inh)
Cc1cc(C)c(C#N)c(N2CCN(c3ccccc3F)CC2)n1	none
CCN(CC)c1ccc(/C=C/c2ccc3ccccc3n2)cc1	POLK inh 40µM, FEN1 inhibitor 45µM, Pol iota inh inconclusive (no result: POLH inh, WRN helicase inh, POLB inh)
CC(OCc1ccccc1)C(NC(=O)OC(C)(C)C)C(=O)NC1COC2CC(n3cc(F)c(=O)[nH]c3=O)OC12 (configuration not stated)	none (no result: POLH inh, WRN helicase inh, POLB inh)
O=C(O)CCc1ccc(-c2ccc(Cl)cc2)o1	POLK inh inconclusive, Pol iota inh inconclusive
O=C(NCc1ccco1)C1Cc2ccccc2CN1C(=O)c1ccco1 (configuration not stated)	POLH inh 32µM, POLK inh inconclusive, Pol iota inh 32µM, POLB inh 22µM
O=C(CSc1ccc(Cl)cc1)Nc1ccc(-c2nc3ccccc3[nH]2)cc1	POLH inh inconclusive, POLB inh 31.6µM
Cc1c(C(=O)OC2CCCC2)[nH]c2c1C(=O)CC(c1ccco1)C2 (configuration not stated)	POLH inh inconclusive, POLK inh inconclusive, Pol iota inh inconclusive, POLB inh inconclusive
CN(Cc1ccccc1)S(=O)(=O)c1ccc2[nH]c(=O)ccc2c1	Pol iota inh inconclusive, POLB inh 32µM
O=C(c1ccc(COc2ccccc2[N+](=O)[O-])o1)N1CCCCCC1	none
O=c1c(-c2ccc(O)cc2)coc2cc(O)cc(O)c12	POLB inh inconclusive
COc1ccc(OC)c(/C=C2\SC(=S)N(NS(=O)(=O)c3ccc(C)cc3)C2=O)c1	POLH inh 79.4µM, POLB inh inconclusive
Cc1nc2ccccc2nc1/C=C/c1ccc(N(C)C)cc1	FEN1 inhibitor inconclusive (no result: POLH inh, WRN helicase inh, POLB inh)
